Pf Dd2 growth: qHTS Primary assay for Inhibitors of Plasmodium falciparum Dd2 growth in vitro | AID 1347417, 2020 | hit rate 4.3% among 120,000 | Potency, µM (doses to about 28.9 µM), usual class: inhibitors | P. falciparum Dd2 growth, SYBR Green, 72 h; active means well fitted inhibition curve with a large enough effect; further: nearly all actives have a fitted effect of over 65% in size
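Readout: SYBR Green fluorescence, 485 nm excitation, 535 nm emission, after ~16 h lysis at 37C. Before that, Dd2-infected red cells (2.5% hematocrit) grew 72 h with compound, 29 uM top final concentration.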
Hits are given with their value; 0 = inactive; ! = not active in a repeat; [ ] = another dose, or the depositor's remark. This excerpt belongs to a sample that is enriched for hits.

SMILES	Pf Dd2 growth
CN1C(=O)CS(=O)C12CCN(C(=O)CCCc1ccccc1)CC2 (configuration not stated)	0
COc1ccccc1CCC(=O)N1CCC2(CC1)NC(=O)N(c1ccc(F)cc1)N2	0
CCCN(CC1CCOC1)C(=O)Nc1ccc(F)cc1 (configuration not stated)	0[5.79 µM]
Cc1cc(C)cc(NC(=O)Cn2nc3n(c2=O)CCCCC3)c1	0
CCn1c(CN2CCC(C)CC2)nc2cc(NC(=O)c3ccc([N+](=O)[O-])cc3)ccc21	0
Cc1ccc(-n2ncc(C(=O)NCCCN3CCN(C)CC3)c2C2CCN(C(=O)OC(C)(C)C)CC2)cc1	0
CCNC(=O)NC[C@H]1C[C@@H]2CCN1C[C@@H]2c1cc(-c2ccc(N(C)C)cc2)nc(C)n1	0
COc1cccc(CN2CCc3nc(N(C)Cc4cccnc4)[nH]c(=O)c3CC2)c1	0[5.79 µM]
CCN(CC)C(=O)c1sc(NC(=O)C(C)Sc2nc(-c3ccccc3)cc(C(F)(F)F)n2)c(C(=O)OC)c1C (configuration not stated)	0.35µM
CNC(=O)N1CCC(C2CCN(C(=O)C3CCNCC3)C2)CC1 (configuration not stated)	0
O=C1NCCCCCN(Cc2ccccn2)[C@H]2CCC[C@@H]12	0
CN(C)CCC(=O)N1Cc2ccccc2CC2(CCCCN2CC2CCOCC2)C1 (configuration not stated)	0
O=Cc1cccc(-c2cc(C(F)(F)F)ccc2Cl)c1	0
O=C1NCCCCCCN(Cc2ccncc2)[C@@H]2CN(Cc3ccccn3)CC[C@@H]12	0
O=C1N(CCCc2ccccc2)CCCC1(O)CN1CCN(CCO)CC1 (configuration not stated)	0
CC(C)c1ccc(Nc2c(-c3ccccn3)nc3ccccn23)cc1	4.47µM
COc1ccc(F)c(CN2CCCC(O)(CN3CCCCC3)C2=O)c1 (configuration not stated)	0
Cc1cc(C)cc(NC(=O)Cn2c(N3CCCCC3)nc(C)c(C)c2=O)c1	0
O=C(N1CC(c2nnc(-c3ccncc3)o2)C2(CCOCC2)C1)C1(c2ccccc2)CC1 (configuration not stated)	0
CC[C@H]1CN2CC[C@H]1C[C@@H]2CNC(=O)Nc1ccc(Br)cc1	0
CN1C(=O)C2(CCN(S(=O)(=O)c3ccccc3)C2)c2ccccc21 (configuration not stated)	0
CCC1(N2CCN(C(=O)COc3cccc(Cl)c3)CC2)CCN(C(=O)NC)C1 (configuration not stated)	10µM
Cc1ccc(-c2cccc(CN3C4CCC3CN(C(C)C)C4)c2)c(C)c1	10µM
Cc1ccc(CN2CCC(CNC(=O)NC(C)C)C2)cc1C (configuration not stated)	8.9µM
COc1ccc(CNC(=O)Nc2cn(CC(C)C)c(=O)c3ccccc23)c(OC)c1	0
SMILES	Pf Dd2 growth
CN1C(=O)C2(CCN(Cc3ccc(F)cc3)C2)c2ccccc21 (configuration not stated)	13µM
CN(C)C[C@@H]1CN(Cc2ccccc2)C[C@H]1NC(=O)C1CCC1	0
CC1CCCCN1C(=O)c1ccc2c(c1)N(Cc1cccc(Cl)c1)C(=O)c1ccccc1S2=O (configuration not stated)	0
CN(C)C(=O)N1Cc2ccccc2OC2(CCN(C(=O)c3ccnc(N)c3)CC2)C1	0
Cc1ccc(S(N)(=O)=O)cc1C(=O)N1CCCn2nc(C(C)O)cc2C1 (configuration not stated)	0
CCOc1ccccc1CN1CCC2(CCN(C(=O)c3ccc(Cl)nc3)CC2)Oc2ccccc21	0
Cc1nc(-c2cccs2)cc([C@H]2CN3CC[C@H]2C[C@@H]3CNC(=O)c2ccc3c(c2)OCO3)n1	8.9µM
CCCOC(=O)c1c(NC(=O)c2nc3ncccn3n2)sc(C(N)=O)c1C	0
COc1cccc(-c2cc(-c3ccc(=O)[nH]c3)c3cncn3c2)c1	0
O=S1(=O)c2ccccc2N(Cc2ccccc2)c2ccccc21	0
COc1ccc(Cn2c3c(c(=O)n2Cc2ccccc2)CCN(C(=O)C2CCOCC2)C3)cc1	0
COc1cc(Cl)c(C)cc1NC(=O)CN1c2ccccc2S(=O)(=O)c2ccccc21	0
O=C(C1CC1)N1CCc2cc(Br)cc(S(=O)(=O)Nc3ccc(F)c(F)c3)c21	0
O=C1NCCCCCN(Cc2ccc(F)cc2F)[C@H]2CCC[C@@H]12	0
Fc1ccc(Nc2c(-c3ccccn3)nc3ccc(Cl)cn23)cc1	8.91µM
Cc1ccsc1CN1CCCCCCNC(=O)CC1c1ccccc1 (configuration not stated)	13µM
O=C(Nc1nccs1)[C@H]1CN2CCC1C[C@@H]2Cn1cc(CCO)nn1 (some centres not stated)	0
Cc1c(-c2cc(C(=O)N3CCC(=O)N(CC4CC4)C(C(C)C)C3)no2)cnn1C (configuration not stated)	0
COc1cc2c(cc1OC1CCCC1)NC(=O)C21CCN(c2ncccn2)CC1	0
Cc1ccc(/C=C/c2nc3ccccc3n2S(=O)(=O)c2ccc(Br)cc2)cc1	5.6µM
O=C(Cn1ccn2nc(-c3ccc(F)cc3)c(CO)c2c1=O)NCc1ccccc1Br	0
COc1ccc(NC(=O)c2ccc3c(c2)N(Cc2cccc(Cl)c2)C(=O)c2ccccc2S3=O)cc1Cl (configuration not stated)	3.2µM
CN1C(=O)C2(CCN(C(=O)Cc3ccccc3Cl)C2)c2ccccc21 (configuration not stated)	3.2µM
CCOc1ccc(NC(=O)c2cnn3c2NC(c2cccc(OC)c2)=CC3c2ccccc2)cc1 (configuration not stated)	1.4µM
Clc1ccc(C2Cn3nnc(-c4nc(-c5ccccc5Cl)no4)c3CO2)cc1 (configuration not stated)	0
SMILES	Pf Dd2 growth
O=C(O)CCC(=O)N1Cc2ccccc2CC2(CCCCN2Cc2ccncc2)C1 (configuration not stated)	0
O=C(CN1C(=O)NC2(CCCCC2)C1=O)Nc1ccc(F)cc1F	0
O=C(NCC1CCN(Cc2cccc(Cl)c2)CC1)c1cc2ccc3cccnc3c2[nH]1	7.9µM
COC(=O)c1ccccc1NC(=O)CSc1nc(=O)cc(N)n1-c1ccccc1	0
CCOc1ccc(NC(=O)Cn2ccn3nc4c(c3c2=O)CC(C)CC4)cc1 (configuration not stated)	0
O=C(CC(c1ccccc1)c1ccccc1Cl)N1CCOCC1 (configuration not stated)	0
CC(=O)NCCC(=O)N1Cc2ccccc2CC2(CCCN2Cc2ccncc2)C1 (configuration not stated)	0
c1ccc(-c2noc(-c3nc(-c4ccc5c(c4)OCO5)no3)n2)cc1	0
CC(=O)Nc1cccc(-c2cc(C3=CCOCC3)c3cncn3c2)c1	0
O=S(=O)(c1ccc(F)cc1)N1CCCC(CN2CCCC2)CC1 (configuration not stated)	0
O=C(CC[C@@H]1CNC(=O)[C@@H]2C[C@H](NC(=O)Nc3cccc(Cl)c3)CN12)NCc1cccs1	0
Cc1ccc(CSc2oc(-c3cccs3)nc2S(=O)(=O)c2ccccc2)cc1	0

Screening data: PubChem BioAssay, National Center for Advancing Translational Sciences (NCATS)
